This is an account of results in PubChem BioAssay AID2685 (National Center for Advancing Translational Sciences (NCATS), 2010).

SMILES strings stand for the structures. The whole screen tested about 320,000 compounds, of which about 2,100 (0.66%) were called active. Not shown: some 53% with an inconclusive outcome. Calls follow the shape of the dose curve; as a rule, active = well fitted inhibition curve with a large enough effect in the signal ratio, with a control signal flat (not every such curve was filed as active); inconclusive = small, poorly fitted or top-dose-only effect, or effect the other way, or a change in a side signal; inactive = flat fitted curve, though single readings scatter; the % refers to the signal ratio. The list comes from a sample in which actives are over-represented; it also holds similar structures and randomly drawn compounds.
Potency is read from the fitted curve at half-maximal effect.

A short description of this assay: qHTS Assay for Lipid Storage Modulators in Drosophila S3 Cells.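 As to cell number change: cells counted by Cell Tracker Red CMTPX staining in the red channel.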 As to lipid storage change, negative = inhibition: % is scaled to controls: 0 for no effect and ±100 for the full control effect. The settings on record: BODIPY lipid droplet fluorescence, 18-24 h, cells fed with added oleic acid; cell number change: measured here: cell count max response; series mostly up to 46.1 µM; lipid storage change, negative = inhibition: at the top concentration. Summed up: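 Laser-scanning cytometry quantifies lipid droplet accumulation (500–530 nm total intensity; droplet/cell object ratio) in oleic acid-fed (400 uM added) Drosophila S3 cells treated with a concentration series. 20 uM Triacsin C defined 100% inhibition.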
For the compound `Cc1cc(C)cc(OCC(=O)OCC(=O)NCc2ccco2)c1`, the Potency was 23.1 µM (active) and the cell number change was 10.8%.

Consider `Cc1ccc(-c2cc(C(F)(F)F)n3ncc(C(=O)O)c3n2)cc1`, for which the “lipid storage change, negative = inhibition” value was -0.719% (inactive) and the cell number change was -10.1%.

Turning to `O=C1OCCC1Sc1nnc(-c2cccc(Br)c2)o1` (stereo unspecified), the Potency is 20.6 µM (active) and the cell number change is -11.2%.

For the compound `O=C(OCC(=O)N1CCCC1)c1c(Cl)ccc(Cl)c1Cl`, the Potency is 2.91 µM (active) and the cell number change was 9.01%.

With `CCCCc1ccc(NC(=S)NCCO)cc1`, the “lipid storage change, negative = inhibition” value is -23% (inactive).

As for `O=C(OCc1ccc(Cl)cc1)c1cnccn1`, the Potency was 7.31 µM (active) and the cell number change was 23.8%.

`CCCN(CC(=O)Nc1ccccc1OC)C(=O)Cc1ccccc1F`: the call was inactive and the cell number change was determined as 20.6%.

As for `O=C1Nc2c(c(=O)[nH]c(=O)n2-c2ccccc2)C(C(F)(F)F)(C(F)(F)F)N1`, the Potency was 25.9 µM (active) and the cell number change turned out to be -18.7%.

For `Cc1cc(C)n(CCC(=O)N=Nc2c(O)[nH]c3ccc(Br)cc23)n1`, the outcome was inactive and the cell number change is -11.1%.

Turning to `CCn1c(CSc2nc3ccccc3s2)nnc1SCC(=O)c1ccc(O)c(O)c1`, the compound was called inactive and the cell number change was 8.44%.

For `O=c1[nH]ncc(N2CCN(Cc3ccccc3)CC2)c1Cl`, the outcome was inactive and the cell number change turned out to be 12.7%.

Turning to `Cc1ccc(C2=NNC(=O)C(P(=O)(c3ccccc3)c3ccccc3)C2)cc1` (stereo unspecified), the “lipid storage change, negative = inhibition” value was 23.4% (inactive) and the cell number change was 21.3%.

In the case of `COc1cc(CNc2ncn[nH]2)ccc1OCC(=O)NC(C)(C)C`, the “lipid storage change, negative = inhibition” value was 15.6% (inactive) and the cell number change stood at -0.636%.

Consider `COc1ccc(CCNC(=O)CN2C(=O)c3ccccc3S2(=O)=O)cc1`, for which the “lipid storage change, negative = inhibition” value was 0.948% (inactive) and the cell number change worked out at 8.78%.

Take `Cc1ccccc1N=C1N=C(N)c2ccccc21`: the “lipid storage change, negative = inhibition” value is 3.18% (inactive) and the cell number change was 4.71%.

For the compound `Cc1ccc(S(=O)(=O)NCCCC(=O)N2CCC(C)CC2)cc1`, the Potency was 16.4 µM (active) and the cell number change came to -15.3%.

Turning to `c1ccc(-c2csc3ncnc(NCc4ccccn4)c23)cc1`, the “lipid storage change, negative = inhibition” value was -14.3% (inactive) and the cell number change stood at -13.1%.

As for `COc1ccc(-c2nc(CS(=O)(=O)CC(=O)NCc3cccc(OC)c3OC)c(C)o2)cc1`, the “lipid storage change, negative = inhibition” value is 1.65% (inactive) and the cell number change turned out to be 10.4%.

With `O=C(/C=C/c1ccc(F)cc1)N1CCN(c2ncccn2)CC1`, the “lipid storage change, negative = inhibition” value was -0.413% (inactive) and the cell number change was 20.7%.

As for `NNC(=O)CC(=O)NC1(Cc2ccc(O)cc2)CCCCC1`, the “lipid storage change, negative = inhibition” value was 21.8% (inactive) and the cell number change is 4.44%.

With `O=C(NCCN=C1NS(=O)(=O)c2ccccc21)c1ccncc1`, the call was inactive and the cell number change was -9.37%.

Take `CN(C(=O)C1CCOC1)c1nnc(-c2cnccn2)s1` (stereo unspecified): the cell number change is 10.4% and the lipid storage change, negative = inhibition is -5.36% [at 9.22 µM] (inactive).

As to `CCOc1ccccc1CN1CCNC(=O)C1CC(=O)NCCc1ccccn1` (stereo unspecified), the “lipid storage change, negative = inhibition” value is -15.3% (inactive) and the cell number change was -15.8%.

As to `O=C(CN1C(=O)NC2(CCCCCC2)C1=O)NCc1cccs1`, the “lipid storage change, negative = inhibition” value is 1.88% (inactive) and the cell number change is -8.23%.

On to `Cc1cnc2cc([N+](=O)[O-])ccc2n1`, for which the “lipid storage change, negative = inhibition” value is -3.52% (inactive) and the cell number change was 9.36%.

As to `Cc1ccc(C(=O)C2CCN(S(=O)(=O)c3ccccc3C(=O)O)CC2)cc1`, the “lipid storage change, negative = inhibition” value is -9.15% (inactive) and the cell number change worked out at 25.8%.

With `COc1ccc(-c2csc3ncnc(N4CCN(S(=O)(=O)c5ccc(Cl)s5)CC4)c23)cc1`, the call was inactive.

For `O=c1oc(-c2ccccc2Br)nc2ccccc12`, the compound was classed as inactive and the cell number change is -5.52%.

As to `O=C(CSc1nc2ccccc2[nH]1)NCC1CCCO1` (stereo unspecified), the “lipid storage change, negative = inhibition” value was -1.44% (inactive) and the cell number change turned out to be 1.54%.

Consider `Cn1c(=O)c2c(nc(NCCCO)n2C/C=C/c2ccccc2)n(C)c1=O`, for which the Potency is 9.2 µM (active) and the cell number change was -27.3%.

For `Cc1c(C(=O)N(Cc2ccc(F)cc2)C2CCS(=O)(=O)C2)oc2ccccc12` (stereo unspecified), the compound was classed as inactive and the cell number change is 3.58%.

For the compound `CCOc1ccc(CCNC(=O)c2cc(C)nc3ccccc23)cc1OCC`, the compound was classed as inactive and the cell number change was 1.62%.

For the compound `Cc1ccc(NS(=O)(=O)c2cc(C(=O)N3CCN(C)CC3)ccc2C)cc1C`, the call was inactive.

With `O=C(O)C1CCN(C(=O)c2ccccc2Cl)CC1`, the Potency was 18.4 µM (active) and the cell number change was 6.2%.

Regarding `CCCN1CCN(C(=O)c2nn(-c3ccc(OC)cc3)c(=O)c3c2c2ccccc2n3C)CC1`, the “lipid storage change, negative = inhibition” value was -0.752% (inactive) and the cell number change is -5.33%.

`COc1ccc2c(c1)C(=O)CC(c1ccc3c(c1)OCCO3)O2` (stereo unspecified): the “lipid storage change, negative = inhibition” value is 8.02% (inactive) and the cell number change was determined as 2.81%.

For the compound `O=C(CN1CCN(c2ccccn2)CC1)Nc1ccccc1`, the compound was called inactive and the cell number change is 6.43%.

`CCOc1ccccc1C(=O)N[C@H](C(=O)OCc1cc(=O)oc2cc(C)ccc12)C(C)C`: the “lipid storage change, negative = inhibition” value is 21.6% (inactive) and the cell number change was determined as 1.89%.

With `COC1=C/C(=C/c2c(N)n3nc(CC(=O)N4CCCCC4)sc3nc2=O)C=CC1=O`, the Potency was 14.6 µM (active) and the cell number change was -9.68%.

On to `COC(=O)c1oc(-c2ccc(Cl)cc2)nc1C`, for which the “lipid storage change, negative = inhibition” value was -2.09% (inactive) and the cell number change was -10.5%.

`Cn1c(=O)oc2cc(S(=O)(=O)Nc3ccccc3)ccc21`: the cell number change is -3.03% and the lipid storage change, negative = inhibition is -3.68% [at 9.22 µM] (inactive).

As for `CCOc1ccc(N(CC(=O)NC2CC3CCC2C3)S(=O)(=O)c2ccccc2)cc1` (stereo unspecified), the call was inactive and the cell number change was 16.1%.

Turning to `COc1cccc(NC(=O)CN(C)C(=O)C(C)Sc2ccccc2)c1` (stereo unspecified), the lipid storage change, negative = inhibition was 4.76% [at 0.0737 µM] (inactive).

With `Cc1cc(=O)oc2cc(Oc3ccc([N+](=O)[O-])cc3[N+](=O)[O-])ccc12`, the Potency is 20.6 µM (active) and the cell number change is -13.4%.

`N#Cc1cn(Cc2ccccc2)c(=O)[nH]c1=O`: the “lipid storage change, negative = inhibition” value is -14.4% (inactive) and the cell number change was found to be 17.6%.
